Results taken from PubChem BioAssay AID624256 (NMMLSC, 2012).
Screen size: about 360,000 compounds; about 3,700 (1%) were called active. Another 2% or so got no clear call; they are omitted.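 The calls were made as follows: active = normalized GFP-positive differentiation at or above the plate's own cutoff, the solvent-only control mean plus 3 SD; inconclusive = no clear call, values can overlap the other calls; inactive = the rest.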 This excerpt belongs to a sample that is enriched for actives.

Assay: induction of myeloid progenitor differentiation, primary screen, cell-based, flow cytometry, MLPCN library (AID 624256);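 as to GFP+ MAC1+ double positive: cells exposed to compound for four days before flow analysis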;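 as to normalized GFP-positive differentiation: cells exposed to compound for four days before flow analysis; 0% = DMSO wells and 100% = fulvestrant positive control at 5 µM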
Conditions: ER-HoxA9 myeloid progenitors, lysozyme-GFP differentiation, at 10 µM; GFP+ MAC1+ double positive: measured here: differentiation confirmed by MAC1 staining, stronger effect = higher value; normalized GFP-positive differentiation: stronger effect = higher value
With `O=C(NCc1ccc(F)cc1F)[C@@H]1CCCN1C(=O)[C@@H]1CCCN1C(=O)c1cccc(Cl)c1` the GFP+ MAC1+ double positive was 0.5% and the outcome was “inactive”.
In the case of `CCCCC(=O)Nc1nc(C)c(-c2csc(Nc3ccc(Cl)cc3)n2)s1`, the GFP+ MAC1+ double positive is reported as 0.8% and the outcome is reported as “inactive”.
In the case of `CC(C)CNC(=O)C1(C)CCCN1C(=O)CSc1ccccc1` (stereo not drawn), the GFP+ MAC1+ double positive is reported as 1.4% and the outcome is reported as “inactive”.
With `COC(=O)c1sc(N2CCN(Cc3ccccc3)CC2)nc1N` the GFP+ MAC1+ double positive was 0.5% and the outcome was “inactive”.
For `Cc1ccc(C2=CSC3=NS(=O)(=O)CCN23)cc1C`, the GFP+ MAC1+ double positive was 4.9% and the normalized GFP-positive differentiation was 25% (active).
In the case of `CCc1noc(C)c1C(=O)Nc1nc(-c2ccccc2)cs1`, the GFP+ MAC1+ double positive is reported as 2.2% and the normalized GFP-positive differentiation is reported as 32.2% (active).
With `CCOC(=O)C(C(=O)OCC)C(C#N)c1ccccc1` (stereo not drawn) the GFP+ MAC1+ double positive was 3.3% and the normalized GFP-positive differentiation was 9.91% (active).
In the case of `O=C(C[n+]1ccc2c(c1)nnn2-c1ccccc1)c1ccc(Cl)cc1`, the GFP+ MAC1+ double positive is reported as 0.8% and the normalized GFP-positive differentiation is reported as 63.4% (active).
With `CN(C(=O)COC(=O)c1ccc(Br)o1)c1c(N)n(Cc2ccccc2)c(=O)[nH]c1=O` the GFP+ MAC1+ double positive was 0.6% and the outcome was “inactive”.
For `CNC(=S)NNC(=O)c1sccc1OCc1ccccc1`, the GFP+ MAC1+ double positive was 2.8% and the normalized GFP-positive differentiation was 6.37% (active).
With `Cc1ccc(-c2csc(NC(=O)C3=COCCO3)n2)cc1C` the GFP+ MAC1+ double positive was 0% and the outcome was “inactive”.
In the case of `Cc1ccccc1-c1csc(C(O)c2cccc(Cl)c2)n1` (stereo not drawn), the GFP+ MAC1+ double positive is reported as 0.8% and the outcome is reported as “inactive”.
For `O=C(c1ccco1)N1CCN(C(=O)C2CC(c3ccc(F)cc3)=NO2)CC1` (stereo not drawn), the GFP+ MAC1+ double positive was 12.6% and the normalized GFP-positive differentiation was 34.4% (active).
In the case of `CCc1nc2c(OCc3ccc(Cl)cc3Cl)cccn2c1N(C)C(=O)C(C)C`, the GFP+ MAC1+ double positive is reported as 1.8% and the outcome is reported as “inactive”.
For `CCCCNC(=O)C[C@@H]1C[C@@]2(C(=O)OC)CC(C)(C)CC=C2N(Cc2ccco2)C1=O`, the GFP+ MAC1+ double positive was 2.1% and the outcome was “inactive”.
For `Cc1[nH]c(=O)c(C(=O)/C=C/c2ccccc2)c2c1CCCC2`, the GFP+ MAC1+ double positive was 10.9% and the normalized GFP-positive differentiation was 31.7% (active).
For `CCOC(=O)[C@]12CCCC=C1N(CCC1=CCCCC1)C(=O)[C@H](CC(=O)N1CCOCC1)C2`, the GFP+ MAC1+ double positive was 4.8% and the outcome was “inactive”.
For `CC(C)C[C@@H]1Cc2[nH][nH]c(=O)c2[C@H](CCc2ccccc2)O1`, the GFP+ MAC1+ double positive was 0.9% and the outcome was “inactive”.
With `N#C/C(=C\c1ccc(N2CCOCC2)o1)C(=O)N1CCOCC1` the GFP+ MAC1+ double positive was 0.4% and the outcome was “inactive”.
With `O=C(O)COc1nsnc1N1CCOCC1` the GFP+ MAC1+ double positive was 0% and the outcome was “inactive”.
With `COCOc1cccc(CN2CCC(C)(Oc3ccc(SC)cc3)C2)c1` (stereo not drawn) the GFP+ MAC1+ double positive was 0.7% and the outcome was “inactive”.
With `Cc1ccc(CSCC(=O)N(C)CC(=O)Nc2cccc(F)c2)cc1` the GFP+ MAC1+ double positive was 1.2% and the outcome was “inactive”.
In the case of `CN1C(=O)[C@H]2[C@@H](C3CC3)N3C(=O)CN(Cc4ccccc4)C(=O)[C@@]3(C)[C@H]2C1=O`, the GFP+ MAC1+ double positive is reported as 1.6% and the outcome is reported as “inactive”.
For `Cc1cc(O)c(C2(O)C(=O)Nc3ccccc32)cc1C` (stereo not drawn), the GFP+ MAC1+ double positive was 0.4% and the outcome was “inactive”.
With `COC(=O)[C@]12CCCCC=C1N(Cc1ccc(Cl)cc1Cl)C(=O)[C@H](CC(=O)NCc1cccc3ccccc13)C2` the GFP+ MAC1+ double positive was 1.1% and the outcome was “inactive”.
For `COc1ccc(N2CCN(c3ccc([N+](=O)[O-])nc3)CC2)cc1`, the GFP+ MAC1+ double positive was 0.9% and the outcome was “inactive”.
In the case of `O=C1NC[C@H](CCCCN2CCN(CCc3ccccc3)C(=O)C2=O)N(CC2CCCCC2)C1=O`, the GFP+ MAC1+ double positive is reported as 0.5% and the outcome is reported as “inactive”.
In the case of `O=C(N/N=C/c1ccccc1O)C1CCCC1`, the GFP+ MAC1+ double positive is reported as 0.3% and the outcome is reported as “inactive”.
For `O=C(NC(c1ccc(-c2ccccc2)cc1)c1cnccn1)C1CCN(CCOc2ccc(Cl)cc2Cl)CC1` (stereo not drawn), the GFP+ MAC1+ double positive was 1.7% and the outcome was “inactive”.
For `COc1ccccc1CNC(=O)c1cc(=O)c2ccccc2o1`, the GFP+ MAC1+ double positive was 1% and the outcome was “inactive”.
With `O=C(Nn1c(-c2ccc(Cl)cc2)nc2ccccc2c1=O)c1cccnc1Cl` the GFP+ MAC1+ double positive was 2.1% and the normalized GFP-positive differentiation was 151% (active).
With `CCCCCNC(=O)C1C(=O)Nc2ccccc2C(=O)N1C(C)(C)C` (stereo not drawn) the GFP+ MAC1+ double positive was 0.8% and the outcome was “inactive”.
With `CCOC(=O)c1c(-c2ccc(-c3ccccc3)cc2)csc1NC(=O)CCC(=O)O` the GFP+ MAC1+ double positive was 0.3% and the outcome was “inactive”.
For `CCCCN(C=O)c1c(CC)nc2c(OCCC3CCCCC3)cccn12`, the GFP+ MAC1+ double positive was 0.7% and the outcome was “inactive”.
In the case of `OC(c1ccccc1)c1nc(-c2cnc3ccccc3c2)cs1` (stereo not drawn), the GFP+ MAC1+ double positive is reported as 0.6% and the outcome is reported as “inactive”.
In the case of `COc1cccc(-c2nn(-c3ccccc3)cc2/C=C(\C#N)C(=O)NCCCn2ccnc2)c1`, the GFP+ MAC1+ double positive is reported as 0.5% and the normalized GFP-positive differentiation is reported as 58.2% (active).
In the case of `Cc1ccc(S(=O)(=O)N2CCCCC2)cc1NC(=O)c1cccnc1`, the GFP+ MAC1+ double positive is reported as 1.2% and the outcome is reported as “inactive”.
For `Cc1cc2c(cc1C)N1C(=O)c3cc4ccccc4cc3NC(=O)C1C(=O)N2` (stereo not drawn), the GFP+ MAC1+ double positive was 1.5% and the outcome was “inactive”.
In the case of `O=C(Nc1cccc(Cc2ccccc2)c1)Nc1ccc2nc([C@@H]3O[C@H](CO)[C@@H](O)[C@H](O)[C@H]3O)[nH]c2c1`, the GFP+ MAC1+ double positive is reported as 2.9% and the outcome is reported as “inactive”.
In the case of `CCC1CCCCN1C(=O)CSc1nc(C)cc(C)n1` (stereo not drawn), the GFP+ MAC1+ double positive is reported as 1.8% and the outcome is reported as “inactive”.
For `CC(C)OC(=O)CC(=O)CC(O)c1cccc([N+](=O)[O-])c1` (stereo not drawn), the GFP+ MAC1+ double positive was 3.1% and the outcome was “inactive”.
In the case of `CC1=C(C(N)=O)C(c2ccc(F)cc2)n2nc(CCCO)nc2N1` (stereo not drawn), the GFP+ MAC1+ double positive is reported as 1% and the outcome is reported as “inactive”.
In the case of `CCOC(=O)C1=CCC2C(=O)N(Cc3ccccc3)C(=O)C12` (stereo not drawn), the GFP+ MAC1+ double positive is reported as 1.7% and the outcome is reported as “inactive”.
With `Nc1c(C(=O)c2cccs2)sc2nsc(SCCN3CCCCC3)c12` the GFP+ MAC1+ double positive was 6% and the normalized GFP-positive differentiation was 344% (active).
In the case of `CN(C)c1ccc(/C=C2\NC(=S)N(Cc3ccccc3)C2=O)cc1`, the GFP+ MAC1+ double positive is reported as 23.7% and the normalized GFP-positive differentiation is reported as 207% (active).
In the case of `C=CCC[C@@H](CCCCC)OC(=O)/C=C/[C@@H](O)[C@H](O)C[C@H](O)CC=C`, the GFP+ MAC1+ double positive is reported as 0.4% and the outcome is reported as “inactive”.
For `COC(=O)[C@]12CCCCC=C1N(CCC1=CCCCC1)C(=O)[C@H](CC(=O)N1CCSCC1)C2`, the GFP+ MAC1+ double positive was 0.5% and the outcome was “inactive”.
In the case of `CCc1nc2ccc(C(=O)NC3CCN(Cc4ccccc4)CC3)cn2c1N(C)CCN1CCOCC1`, the GFP+ MAC1+ double positive is reported as 1.3% and the outcome is reported as “inactive”.
With `Cc1cccc(N2CCN(C(=O)c3cccc(S(=O)(=O)N4CCc5ccccc5C4)c3)CC2C)c1` (stereo not drawn) the GFP+ MAC1+ double positive was 7.3% and the normalized GFP-positive differentiation was 31.5% (active).
In the case of `CCOc1ccc(-c2noc(CCC(=O)NC3CCCC3)n2)cc1OC`, the GFP+ MAC1+ double positive is reported as 0.3% and the outcome is reported as “inactive”.
For `Cc1ccc2c(Cl)c(C(=O)NCCCn3ccnc3)sc2c1`, the GFP+ MAC1+ double positive was 0.5% and the outcome was “inactive”.
For `CCOC(=O)[C@]12CCC=C1N(Cc1cccc3ccccc13)C(=O)[C@H](CC(=O)NCc1cccc(C(F)(F)F)c1)C2`, the GFP+ MAC1+ double positive was 0.3% and the outcome was “inactive”.
In the case of `COc1ccc(C2C(C#N)=C(N)N(c3ncn[nH]3)C3=C2C(=O)CCC3)cc1` (stereo not drawn), the GFP+ MAC1+ double positive is reported as 0.3% and the outcome is reported as “inactive”.
For `COc1ccc(NC(=O)[C@H](NC(=O)[C@@H]2Cc3ccccc3CN2)c2ccccc2)cc1`, the GFP+ MAC1+ double positive was 3.2% and the outcome was “inactive”.
